In PubChem BioAssay (NCI) one finds growth data, which are given here for 7 molecules.

The panel holds about 83,000 compounds, 20% with a hit somewhere; the sample as a whole holds those more often.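 Results are percent growth after 48 hours of single-concentration exposure. 100 means growth as in untreated cells, lower positive values show inhibition; negative values down to -100 show cell death.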 Unmarked numbers belong to inactive results. Calls of active or inactive are those of the source. How the source made its calls: active means growth percent below 10; inactive means the rest.

Among the test systems are NCI-H23 lung; NCI-H226 lung; NCI-H322M lung; HOP-62 NSCLC; NCI-H460 lung; HOP-92 NSCLC; NCI-H522 lung; A549/ATCC NSCLC; 786-0 renal; COLO 205 colon; DU-145 prostate; K-562 leukemia; MALME-3M melanoma; MDA-MB-231 breast; RXF 393 renal; SF-268 CNS; SF-295 CNS; SF-539 CNS; UACC-257 melanoma; M14 melanoma.
Holding throughout (assay): NCI-60 one-dose screen, 48 h (100 = growth as untreated, 0 = no growth, -100 = all killed)
Common to all, as to conditions: 10 µM unless noted

On to `COc1cc(C(=O)/C=C/c2cn(-c3ccccc3)nc2-c2cccc(Nc3ccnc4cc(Cl)ccc34)c2)cc(OC)c1OC`, for which the growth is 100% in the assay with NCI-H23 lung; 98.1% in the assay with NCI-H226 lung; 88.1% in the assay on NCI-H322M lung; 78.2% in the assay on HOP-62 NSCLC; 90.5% in the assay on NCI-H460 lung; 73.3% with HOP-92 NSCLC. Moreover, the growth with NCI-H522 lung was 106%; in the assay with A549/ATCC NSCLC it was 91.5%; in the assay with 786-0 renal, 89%; in the assay with COLO 205 colon, 88.9%; in the assay on DU-145 prostate, 76.9%; in the assay with K-562 leukemia, 59.5%. In addition, the growth in the assay on MALME-3M melanoma was 73%; in the assay on MDA-MB-231 breast, 62.9%; with RXF 393 renal, 86.7%; in the assay on SF-268 CNS, 93.6%; in the assay on SF-295 CNS, 117%; with SF-539 CNS it was 98%. Besides, the growth is 111% with UACC-257 melanoma and 100% in the assay on M14 melanoma.

Consider `COc1ccc(/C(=C\c2cc(OC)c(OC)c(OC)c2)C(=O)N2CCNCC2)cc1`, for which the growth in the assay with NCI-H23 lung is 102%; in the assay with NCI-H226 lung, 94%; in the assay on NCI-H322M lung, 99.2%; in the assay on HOP-62 NSCLC, 97.4%; with NCI-H460 lung, 105%; with HOP-92 NSCLC, 94%. Besides, the growth with NCI-H522 lung was 79.1%; with A549/ATCC NSCLC, 90.4%; in the assay on 786-0 renal it was 103%; in the assay with COLO 205 colon it was 113%; with DU-145 prostate, 112%; in the assay on K-562 leukemia, 92.4%. The growth in the assay with MALME-3M melanoma is 108%; in the assay on MDA-MB-231 breast, 102%; in the assay on RXF 393 renal it was 99.2%; in the assay with SF-268 CNS, 103%; with SF-295 CNS it was 104%; in the assay with SF-539 CNS, 102%. In addition, the growth is 91.3% in the assay on UACC-257 melanoma and 99% with M14 melanoma.

In the case of `CCN(CC)CCCC(C)Nc1cnc(C(=O)Nc2ccc(Cl)c3cccnc23)cn1` (stereo not given), the growth was 80.4% in the assay on NCI-H23 lung; 39.1% with NCI-H226 lung; 35.3% in the assay on NCI-H322M lung; 43% with HOP-62 NSCLC; 3.47% (active) in the assay on NCI-H460 lung; 38.8% in the assay on HOP-92 NSCLC. Further, the growth in the assay on NCI-H522 lung was 4.41% (active); in the assay on A549/ATCC NSCLC it was 23.4%; in the assay on 786-0 renal, -44.2% (active); with COLO 205 colon, -66.7% (active); in the assay with DU-145 prostate, 53.1%; in the assay with K-562 leukemia it was -45.8% (active). Besides, the growth in the assay on MALME-3M melanoma is -71.8% (active); with MDA-MB-231 breast, -29.7% (active); with RXF 393 renal it was 18.7%; with SF-268 CNS, 35.8%; in the assay with SF-295 CNS, 63%; with SF-539 CNS, -73.6% (active). The growth in the assay with UACC-257 melanoma was -33% (active); with M14 melanoma, -73.1% (active).

For the molecule `O=C(OCc1ccc2c(Cl)cc(Cl)c(O)c2n1)c1cc2ccccc2[nH]1`, the growth was -54.4% (active) with NCI-H23 lung; -73.7% (active) in the assay with NCI-H226 lung; 8.26% (active) with NCI-H322M lung; -35.1% (active) in the assay with HOP-62 NSCLC; -75% (active) with NCI-H460 lung; -77.3% (active) in the assay on HOP-92 NSCLC. Further, the growth was -73.8% (active) in the assay on NCI-H522 lung; -54.2% (active) in the assay on A549/ATCC NSCLC; -78.6% (active) in the assay with 786-0 renal; -87.1% (active) in the assay with COLO 205 colon; -94.5% (active) in the assay on DU-145 prostate; -5.38% (active) with K-562 leukemia. Further, the growth in the assay with MALME-3M melanoma was -77.7% (active); in the assay with MDA-MB-231 breast, -78.3% (active); with RXF 393 renal, -94.9% (active); in the assay with SF-268 CNS, -80.4% (active); with SF-295 CNS, 64.3%; with SF-539 CNS, -91.1% (active). Further, the growth with UACC-257 melanoma was -72.4% (active); with M14 melanoma, -69.7% (active).

As for `O=C(C(=O)c1cccnc1)c1cccnc1`, the growth with NCI-H23 lung is 98.8%; with NCI-H226 lung it was 115%; in the assay with NCI-H322M lung, 117%; in the assay on HOP-62 NSCLC it was 98.4%; with NCI-H460 lung it was 111%; in the assay on HOP-92 NSCLC, 103%. The growth in the assay on NCI-H522 lung was -0.192% (active); in the assay with A549/ATCC NSCLC it was 111%; with 786-0 renal it was 101%; in the assay with COLO 205 colon, 174%; in the assay on DU-145 prostate, 121%; in the assay on K-562 leukemia, 110%. For the same molecule, the growth in the assay on MALME-3M melanoma is 118%; in the assay with MDA-MB-231 breast it was 99.7%; in the assay on RXF 393 renal it was 136%; with SF-268 CNS it was 95.8%; in the assay with SF-295 CNS, 116%; in the assay on SF-539 CNS, 99.3%. Moreover, the growth was 95% with UACC-257 melanoma and 96.3% in the assay on M14 melanoma.

Regarding `COC(=O)/C=C/c1cc(OC(C)=O)c2c(c1)[C@@H](C(=O)OC)[C@H](c1ccc(OC(C)=O)c(OC(C)=O)c1)O2`, the growth with NCI-H23 lung is 20.7%; in the assay with NCI-H226 lung, -7.97% (active); in the assay on NCI-H322M lung it was 60%; with HOP-62 NSCLC, 24%; in the assay with NCI-H460 lung it was 11.4%; in the assay on HOP-92 NSCLC it was 12.9%. The growth was -25.3% (active) with NCI-H522 lung; 20.6% in the assay on A549/ATCC NSCLC; 21.5% in the assay with 786-0 renal; 47.1% in the assay on COLO 205 colon; -9.78% (active) with DU-145 prostate; 8.05% (active) in the assay on K-562 leukemia. Further, the growth in the assay on MALME-3M melanoma is 48.7%; in the assay with MDA-MB-231 breast it was 14.1%; in the assay with RXF 393 renal it was 37.1%; in the assay with SF-268 CNS it was 24.2%; in the assay with SF-295 CNS, 23.9%; in the assay on SF-539 CNS, -23.9% (active). In addition, the growth in the assay with UACC-257 melanoma was 48.3%; in the assay with M14 melanoma, 2.76% (active).

Regarding `COc1cc(C2CC(c3cccc(Nc4ccnc5cc(Cl)ccc45)c3)=NN2c2ccccc2)cc(OC)c1OC` (stereo not given), the growth was 79.5% in the assay with NCI-H23 lung; 82.1% with NCI-H226 lung; 87% in the assay on NCI-H322M lung; 82.3% in the assay with HOP-62 NSCLC; 71.1% in the assay with NCI-H460 lung; 33.3% in the assay on HOP-92 NSCLC. The growth in the assay on NCI-H522 lung is 53.8%; with A549/ATCC NSCLC, 76.2%; in the assay with 786-0 renal, 88%; with COLO 205 colon, 92.2%; in the assay with DU-145 prostate, 68.9%; in the assay on K-562 leukemia it was 14%. Besides, the growth in the assay with MALME-3M melanoma was 64.3%; in the assay on MDA-MB-231 breast, 77.7%; in the assay with RXF 393 renal, 93.1%; in the assay on SF-268 CNS, 63.2%; in the assay on SF-295 CNS, 31.5%; in the assay with SF-539 CNS, 80.7%. For the same molecule, the growth in the assay on UACC-257 melanoma is 80.1%; with M14 melanoma, 34.7%.
